This note sets out measurements from PubChem BioAssay (NCI).

Structures are written as SMILES. This is part of a sample that, as a whole, favours compounds with a hit. Of some 83,000 tested, about 20% had one in any assay.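 The endpoint reported here, percent growth, reads 100 for growth as untreated, 0 for no net growth and -100 for all cells dead.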 Values without a mark were called inactive. Active and inactive are the calls of the source. The calls were made as follows: active = growth percent below 10; inactive = the rest.

Test systems include NCI-H23 lung; NCI-H226 lung; NCI-H322M lung; HOP-62 NSCLC; NCI-H460 lung; HOP-92 NSCLC; NCI-H522 lung; A549/ATCC NSCLC; 786-0 renal; COLO 205 colon.
What all share (assay): NCI-60 one-dose screen, 48 h (100 = growth as untreated, 0 = no growth, -100 = all killed)
Holding throughout (details): 10 µM unless noted

For `Brc1cccc(-c2cc(-c3ccc4nccnc4c3)[nH]n2)c1`, the growth is 46.5% [25 µM] with NCI-H23 lung; 22.4% [25 µM] in the test with NCI-H226 lung; 50.5% [25 µM] in the test with NCI-H322M lung; 30.1% [25 µM] with HOP-62 NSCLC; 4.81% [25 µM] (active) with NCI-H460 lung; 55.5% [25 µM] with HOP-92 NSCLC. Also, the growth was -5.69% [25 µM] (active) in the test on NCI-H522 lung, 31.2% [25 µM] in the test on A549/ATCC NSCLC, 35.1% [25 µM] in the test on 786-0 renal and -24.7% [25 µM] (active) in the test on COLO 205 colon.

As to `O=C1CCCCC1(c1ccccc1)c1ccccc1`, the growth in the test on NCI-H23 lung was 98.8%; with NCI-H226 lung, 99.8%; in the test on NCI-H322M lung, 111%; in the test on HOP-62 NSCLC, 103%; with NCI-H460 lung, 103%; with HOP-92 NSCLC, 89.3%. In addition, the growth is 99% in the test with NCI-H522 lung, 110% in the test with A549/ATCC NSCLC, 109% with 786-0 renal and 109% in the test on COLO 205 colon.

Consider `CCCC(=O)Oc1ccc(/C(=C(\C)c2ccccc2)c2ccc(OCCN(CC)CC)cc2)cc1`, for which the growth was 87.6% with NCI-H23 lung; 99.3% in the test with NCI-H226 lung; 83.3% with NCI-H322M lung; 92.9% with HOP-62 NSCLC; 69.8% with NCI-H460 lung; 57.7% in the test with HOP-92 NSCLC. Also, the growth with NCI-H522 lung is 72.1%; in the test with A549/ATCC NSCLC it was 67.2%; in the test with 786-0 renal, 71%; in the test with COLO 205 colon, 51%.

For `COc1ccc(-c2[nH]nc(N)c2-c2cc(OC)c3c(c2)OCO3)cc1`, the growth is 63.4% with NCI-H23 lung; 84.9% in the test with NCI-H226 lung; 92.9% in the test with NCI-H322M lung; 59.8% in the test on HOP-62 NSCLC; 33.1% in the test on NCI-H460 lung; 69.7% in the test on HOP-92 NSCLC. The growth with NCI-H522 lung was -21% (active); with A549/ATCC NSCLC, 52%; in the test with 786-0 renal, 77.6%; in the test with COLO 205 colon, 61.3%.

With `NC1=NC(SCc2ccccc2CCl)c2ncn(Cc3ccccc3CCl)c2N1` (stereo not given), the growth in the test on NCI-H23 lung is 70.8%; in the test on NCI-H226 lung it was 60.2%; in the test on NCI-H322M lung, 80.8%; in the test on HOP-62 NSCLC, 74.5%; with NCI-H460 lung it was 80.7%; with HOP-92 NSCLC it was 24%. The growth in the test on NCI-H522 lung is -92% (active); with A549/ATCC NSCLC, 80.3%; in the test on 786-0 renal it was 64.2%; in the test with COLO 205 colon it was 43.9%.

On to `Cc1ccc(-c2nc(C(Cl)Cl)n3nc(-c4ccccc4)cc3n2)cc1`, for which the growth with NCI-H23 lung was 47.3%; in the test with NCI-H226 lung, 88%; with NCI-H322M lung, 83.3%; with HOP-62 NSCLC, 3.61% (active); with NCI-H460 lung it was 15.5%; with HOP-92 NSCLC it was -8.47% (active). Besides, the growth in the test on NCI-H522 lung was 100%; in the test with A549/ATCC NSCLC, 12%; in the test with 786-0 renal it was 17.8%; with COLO 205 colon it was 6.05% (active).

For `COc1ccc(Nc2nc(N)nc3c2CCN(Cc2ccc(OC)cc2OC)C3=O)cc1`, the growth with NCI-H23 lung is 73.1%; in the test with NCI-H226 lung, 88%; in the test with NCI-H322M lung, 71.1%; in the test with HOP-62 NSCLC it was 63.2%; in the test with NCI-H460 lung, 67.8%; in the test with HOP-92 NSCLC, 7.69% (active). The growth with NCI-H522 lung is 89.3%; in the test with A549/ATCC NSCLC, 85.6%; with 786-0 renal, 72.1%; in the test on COLO 205 colon, 110%.

For the compound `CCOC(=O)c1ccc(NC(=O)N2CC(C)OC(C)C2)cc1` (stereo not given), the growth is 92% in the test on NCI-H23 lung; 98.1% in the test with NCI-H226 lung; 111% in the test with NCI-H322M lung; 91.7% in the test with HOP-62 NSCLC; 104% with NCI-H460 lung; 81.2% in the test on HOP-92 NSCLC. Besides, the growth is 94.6% in the test on NCI-H522 lung, 106% in the test on A549/ATCC NSCLC, 98.6% with 786-0 renal and 116% in the test on COLO 205 colon.

For the compound `COc1cccc(/C=C2\Oc3cc(OCCCN4CCCC4)ccc3C2=O)c1`, the growth with NCI-H23 lung is 88%; in the test with NCI-H226 lung it was 95.4%; with NCI-H322M lung it was 88.2%; in the test on HOP-62 NSCLC, 98.1%; in the test with NCI-H460 lung, 78.4%; in the test on HOP-92 NSCLC, 74.1%. Further, the growth was 92.2% with NCI-H522 lung, 91% with A549/ATCC NSCLC, 74.4% in the test on 786-0 renal and 86.7% in the test on COLO 205 colon.

In the case of `COc1ccc(-c2nc(/C=N/Nc3cc(C)nc4ccc(Br)cc34)c(C)o2)cc1`, the growth was -41.9% (active) with NCI-H23 lung; -37.4% (active) with NCI-H226 lung; -96.2% (active) in the test on NCI-H322M lung; 64.5% in the test with HOP-62 NSCLC; -80.6% (active) with NCI-H460 lung; -84.3% (active) with HOP-92 NSCLC. Further, the growth was -58.4% (active) in the test with NCI-H522 lung, -61% (active) with A549/ATCC NSCLC, -81.5% (active) with 786-0 renal and -75.6% (active) with COLO 205 colon.

Consider `Clc1cc(Cl)c2nc(-c3ccc(-c4ccc(/C=N/NC5=NCCN5)cc4)s3)cn2c1`, for which the growth was 94.1% with NCI-H23 lung; 89.5% in the test on NCI-H226 lung; 99.1% in the test on NCI-H322M lung; 88.9% in the test on HOP-62 NSCLC; 98.8% with NCI-H460 lung; 14.5% in the test with HOP-92 NSCLC. Besides, the growth in the test on NCI-H522 lung was 103%; with A549/ATCC NSCLC, 87.7%; with 786-0 renal it was 88.5%; in the test with COLO 205 colon, 93.7%.

Consider `CC(=O)Nc1ccc(S(=O)(=O)n2ccc(-c3ccc4c(c3)CCC(C)(C)O4)n2)cc1`, for which the growth in the test with NCI-H23 lung is 56.6%; in the test on NCI-H226 lung it was 52.4%; in the test on NCI-H322M lung, 89%; in the test on HOP-62 NSCLC, 94.4%; with NCI-H460 lung, 41.4%; in the test on HOP-92 NSCLC, 69.8%. Moreover, the growth with NCI-H522 lung is 54%; with A549/ATCC NSCLC it was 57.8%; in the test with 786-0 renal it was 79.8%; in the test with COLO 205 colon, 88.8%.

Take `C=C(C)[C@@H]1C[C@@H]2Cc3ccc(Cl)c(C)c3N1O2`: the growth in the test with NCI-H23 lung was 97.4%; in the test with NCI-H226 lung, 107%; in the test with NCI-H322M lung it was 108%; in the test on HOP-62 NSCLC, 98%; in the test with NCI-H460 lung, 106%; in the test on HOP-92 NSCLC, 77.5%. In addition, the growth with NCI-H522 lung is 84.8%; in the test on A549/ATCC NSCLC, 89.9%; with 786-0 renal, 98.5%; with COLO 205 colon it was 112%.
